APOBEC3G inh: APOBEC3G (human) deaminase inhibition; 330,000 compounds, 0.28% hits; recombinant A3G, ssDNA deamination FAM/TAMRA fluorescence; inhibition, % at 20 µM; AID 493012;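 active = inhibition of at least 40% at 20 µM, with no more than 30% in the related APOBEC3A deaminase screen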
Target sequence (Q9HC16 whole entry, looked up): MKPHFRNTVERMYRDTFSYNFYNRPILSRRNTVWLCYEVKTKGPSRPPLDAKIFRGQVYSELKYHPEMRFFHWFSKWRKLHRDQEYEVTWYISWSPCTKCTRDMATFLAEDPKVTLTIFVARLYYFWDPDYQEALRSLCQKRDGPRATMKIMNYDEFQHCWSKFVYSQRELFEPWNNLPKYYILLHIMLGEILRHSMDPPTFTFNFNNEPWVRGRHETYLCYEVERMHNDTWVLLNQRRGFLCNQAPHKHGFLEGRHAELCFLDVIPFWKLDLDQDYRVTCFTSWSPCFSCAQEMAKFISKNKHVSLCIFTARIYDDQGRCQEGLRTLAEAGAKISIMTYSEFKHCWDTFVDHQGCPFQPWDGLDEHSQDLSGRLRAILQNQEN
NadD inh: NadD (S. aureus) enzyme inhibition | purified NadD enzyme, colorimetric absorbance read-out | 360,000 compounds, 0.78% hits | inhibition, % at 20 µM; in the data active = inhibition above about 26%
Cardio protect: protects H9c2 cardiomyocytes from peroxide injury; 360,000 compounds, 0.63% hits; protection from H2O2 cell death, % at 20 µM; H2O2 injury protection, ATPLite, 2 h;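 active = compounds giving at least 50% protection of heart cells from peroxide-induced death in the single-dose screen, raw or plate-pattern-corrected value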
APOBEC3A inh: inhibitors of human APOBEC3A DNA deaminase; recombinant A3A, FAM/TAMRA ssDNA deamination fluorescence; 330,000 compounds, 0.41% hits; P31941; AID 493011; inhibition, % at 20 µM;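 active = at least 40% inhibition at 20 µM here, with at most 30% in a related deaminase screen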
Target sequence (P31941 whole entry, looked up): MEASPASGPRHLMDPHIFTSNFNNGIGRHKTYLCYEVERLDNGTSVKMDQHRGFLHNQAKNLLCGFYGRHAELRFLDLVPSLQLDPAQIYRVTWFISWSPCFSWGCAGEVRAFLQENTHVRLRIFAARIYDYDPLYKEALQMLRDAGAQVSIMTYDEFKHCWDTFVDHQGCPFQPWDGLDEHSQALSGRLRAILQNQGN
H9c2 TAG inh: triacylglycerol accumulation inhibition | H9c2 cells, Nile Red lipid (TAG) fluorescence; cells loaded with 200 µM oleic acid | inhibition, % at 12.5 µM | 230,000 compounds, 0.66% hits | AID 651582;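 active = pattern-corrected inhibition of lipid staining of at least 50% with the nuclear-stain viability signal not falling by more than 50%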
PfGluPho inh: PfG6PD (Plasmodium falciparum) enzyme inhibition | 350,000 compounds, 0.78% hits | inhibition, % at 20 µM | PfGluPho enzyme, NADPH resazurin-diaphorase fluorescence;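 active = inhibition reaching at least a set limit at 20 µM in the primary screen, cut at about 59% in these data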
A3A conf: APOBEC3A (human) deaminase inhibition, confirmed | shares compounds with APOBEC3A inh | inhibition, % at 20 µM | 1,400 compounds, 63% hits | recombinant A3A, ssDNA deaminase UDG fluorescence assay | AID 493151;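 active = inhibition reaching a set limit, 80% of the first screen's cutoff, at 20 µM in any replicate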
UDG A3A counter: inhibits UDG, flagging false APOBEC3A inhibitors | shares compounds with APOBEC3A inh | UDG counterscreen, FAM/TAMRA uracil oligo fluorescence | inhibition, % at 20 µM | 1,000 tested, under 10 active | AID 504714; call rule not given here
PfGluPho conf: PfG6PD inhibition, single-dose confirmed; shares compounds with PfGluPho inh; recombinant PfGluPho, NADPH-diaphorase-resazurin fluorescence; inhibition, % at 20 µM; 2,400 compounds, 34% hits; AID 504753;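 active = inhibition of at least 50% at 20 µM in any single replicate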
NadD inh conf: NadD (S. aureus) inhibition, single concentration confirmation; 2,000 compounds, 13% hits; AID 624309; purified S. aureus NadD, colorimetric enzyme assay; shares compounds with NadD inh; inhibition, % at 20 µM; in the data active = inhibition mostly above about 42%, no sharp cut-off; inactive = mostly below about 42%
Of the large screens only hits and unclear results are named; the others gave an inactive call (follow-up assays come after a bar, where shown). In the library only some 2.9% were active in any assay of this set; here they are far more common.

COC(=O)C1=C(C)N(CC2CC2)C(=NCc2cccc(Cl)c2)N[C@H]1c1ccccc1	APOBEC3A inh 59 | A3A conf 44
O=S(=O)(NNc1cccc(Cl)n1)c1ccc(Cl)cc1	none (no result: H9c2 TAG inh)
Cn1c(CNC(=O)c2ccco2)nnc1SCC(=O)N1c2ccccc2Sc2ccccc21	APOBEC3A inh 63 | A3A conf 58 | UDG A3A counter inactive
CCCOc1ccc(Cl)cc1/C=C1/C(=O)ON=C1C	none (no result: H9c2 TAG inh)
Cc1ccccc1N(CC(=O)N1CCCCCC1)S(C)(=O)=O	none
Nc1ccc2nc(SCC(=O)Nc3ccc(N4CCOCC4)c(Cl)c3)sc2c1	APOBEC3A inh 41 (no result: H9c2 TAG inh) | A3A conf 55 | UDG A3A counter inactive
Cc1cc(C)cc(CC(=O)N2CCC2(C)C(=O)NS(=O)(=O)c2ccc(Br)cc2)c1 (stereo not drawn)	none (no result: APOBEC3G inh, APOBEC3A inh, PfGluPho inh)
CN(CC(=O)Nc1c(Cl)cccc1Cl)C(=O)CNC(=O)c1ccc2ccccc2c1	APOBEC3A inh 42.1 | A3A conf inactive | UDG A3A counter inactive
Cn1c(=Nc2ccc(N3CCOCC3)cc2)ccc2ccccc21	APOBEC3A inh 54 | A3A conf inactive
COc1nc(Cc2ccc(Cl)cc2)nc2ccccc12	none
N#Cc1c(SCC(=O)Nc2nc3ccc(Br)cc3s2)sc2c(O)cc(=O)[nH]c12	NadD inh 41, APOBEC3A inh 43 (no result: H9c2 TAG inh) | A3A conf 39 | UDG A3A counter inactive | NadD inh conf inactive
O=C(COC(=O)c1ccco1)NCc1ccc2c(c1)OCO2	none
C/C(=N\Nc1ccc(Cl)c(C(=O)O)c1)c1cccs1	APOBEC3A inh 42 | A3A conf inactive
C=CCNC(=O)c1ccccc1NC(=O)C1CCN(S(=O)(=O)c2ccc(SC)cc2)CC1	APOBEC3A inh 44 (no result: H9c2 TAG inh) | A3A conf 60 | UDG A3A counter inactive
CC(C)c1ccc(S(=O)(=O)N2CCN(C(=O)CCc3nc4ccccc4c(=O)[nH]3)CC2)cc1	none (no result: APOBEC3G inh, APOBEC3A inh)
Cc1ccccc1OC(C)C(=O)N1CCC(Cc2ccccc2)CC1 (stereo not drawn)	none
CCN1C(=NCCOC)N[C@@H](CCc2ccccc2)[C@H](C(=O)OC)[C@H]1C	APOBEC3A inh 46 | A3A conf 66 | UDG A3A counter inactive
Cc1ccc2nc(-c3ccc(O)c(O)c3)cn2c1	none
O=C(/C=C\c1ccc(-c2ccccc2)o1)c1ccccc1	APOBEC3A inh 48, PfGluPho inh 74 (no result: H9c2 TAG inh) | A3A conf 11 | UDG A3A counter inactive | PfGluPho conf inactive
COc1ccc(C(=O)Nc2ccc3c(c2)C(=O)c2ccccc2C3=O)cc1OC	APOBEC3A inh 66 | A3A conf inactive
COc1cc(/C=N/NC(=O)c2ccccc2)ccc1O	none
CN(C)/C=C(\C#N)C(=O)N/N=C(\CC(=O)C(F)(F)F)c1ccco1	none
COCCN(CCOC)Cc1c(O)ccc2c1O/C(=C\c1ccco1)C2=O	APOBEC3A inh 56 (no result: H9c2 TAG inh) | A3A conf 27 | UDG A3A counter inactive
O=C(COC(=O)c1ccc2ncsc2c1)NCc1ccccc1Cl	none
O=C(Nc1ccc(Br)cn1)c1coc(=O)c(Br)c1	APOBEC3A inh 62 | A3A conf 21 | UDG A3A counter inactive
CC1CCCCc2nc3c(c(=O)n21)CCCC3 (stereo not drawn)	none (no result: APOBEC3G inh, APOBEC3A inh, H9c2 TAG inh, PfGluPho inh)
CCN1CCN(c2ccc(S(=O)(=O)N3CCOCC3)cc2NC(=O)c2ccc(Cl)cc2Cl)CC1	APOBEC3A inh 44.8 | A3A conf inactive
Cc1ccnc(NC(=O)C(C)N2C(=O)c3ccccc3S2(=O)=O)c1 (stereo not drawn)	none
CCNc1ccc(Br)cc(C(=O)/C=C/c2ccc3c(c2)OCO3)c1=O	NadD inh 52, APOBEC3A inh 46 | A3A conf 19 | UDG A3A counter inactive | NadD inh conf inactive
Cc1ccc(C(C(=O)NC2CCCCC2)N(C(=O)Cc2c[nH]c3ccccc23)c2ccccc2C)o1 (stereo not drawn)	APOBEC3A inh 45 (no result: H9c2 TAG inh) | A3A conf inactive | UDG A3A counter inactive
Cc1nc2cc(C(=O)O)ccc2n1-c1ccccc1	none
Cc1ccc(-c2c(C(=O)N/N=C/c3ccco3)nnn2-c2nonc2N)cc1	APOBEC3A inh 61, PfGluPho inh 62 (no result: H9c2 TAG inh) | A3A conf inactive | PfGluPho conf inactive
CCOC(=O)N(C)c1c(CC)nc2c(OCc3ccccc3C)cccn12	none (no result: APOBEC3G inh, APOBEC3A inh, PfGluPho inh)
COc1ccc(C(=O)O)cc1S(=O)(=O)Nc1ccc(Oc2ccccc2)cc1	none
CCOc1ccc(S(=O)(=O)N(CC(=O)N/N=C/c2ccc(-c3ccc([N+](=O)[O-])cc3)o2)c2ccccc2)cc1	NadD inh 41, APOBEC3A inh 66 | A3A conf 37 | UDG A3A counter inactive | NadD inh conf inactive
CSc1ccc(S(=O)(=O)N2CCC(C(=O)NCc3ccccn3)CC2)cc1	APOBEC3A inh 59 (no result: H9c2 TAG inh) | A3A conf 53 | UDG A3A counter inactive
O=C(COc1ccc(Cl)cc1)OCC(=O)N1CCCC1	APOBEC3A inh 55 (no result: H9c2 TAG inh) | A3A conf inactive | UDG A3A counter inactive
Cc1ccc2c(c1)N(C(=O)CCC(=O)NCCN1CCOCC1)CC(C)O2 (stereo not drawn)	none
CCNC(=O)N1c2ccc(OCC)cc2C(C)=CC1(C)C	none
COCCN=C1N[C@@H](c2ccc(Br)cc2)C(C(=O)OC)=C(C)N1Cc1ccccc1	APOBEC3A inh 54 | A3A conf 40 | UDG A3A counter inactive
CC1CCN(Cc2c(O)ccc3c2O/C(=C\c2ccco2)C3=O)CC1	APOBEC3A inh 97 (no result: H9c2 TAG inh) | A3A conf 36 | UDG A3A counter inactive
NCc1ccccc1CS(=O)(=O)N1CCOCC1	none
O=Cc1cn(-c2ccccc2)nc1-c1cc2c(ccc3ccccc32)oc1=O	APOBEC3A inh 77 (no result: H9c2 TAG inh) | A3A conf inactive | UDG A3A counter inactive
